Laboratory results reported in the supplement of paper PMC11732987, “Enantioselective OTUD7B fragment discovery through chemoproteomics screening and high-throughput optimisation” (Communications Chemistry, 2025).

What was measured:
Test in all cases: log2 ratio of Biotin-Ahx-Ub-VS probe labelling (fragment/DMSO); higher = less target engagement (more negative = stronger competition), active = hit call of the paper (q ≤ 0.05, log2 ratio ≤ -1)
Conditions in all cases: compound concentration: 200 uM; treatment time: 3 h
ALG13 = target: T1, ALG13 (UniProt Q9NP73)
T1 sequence (whole entry): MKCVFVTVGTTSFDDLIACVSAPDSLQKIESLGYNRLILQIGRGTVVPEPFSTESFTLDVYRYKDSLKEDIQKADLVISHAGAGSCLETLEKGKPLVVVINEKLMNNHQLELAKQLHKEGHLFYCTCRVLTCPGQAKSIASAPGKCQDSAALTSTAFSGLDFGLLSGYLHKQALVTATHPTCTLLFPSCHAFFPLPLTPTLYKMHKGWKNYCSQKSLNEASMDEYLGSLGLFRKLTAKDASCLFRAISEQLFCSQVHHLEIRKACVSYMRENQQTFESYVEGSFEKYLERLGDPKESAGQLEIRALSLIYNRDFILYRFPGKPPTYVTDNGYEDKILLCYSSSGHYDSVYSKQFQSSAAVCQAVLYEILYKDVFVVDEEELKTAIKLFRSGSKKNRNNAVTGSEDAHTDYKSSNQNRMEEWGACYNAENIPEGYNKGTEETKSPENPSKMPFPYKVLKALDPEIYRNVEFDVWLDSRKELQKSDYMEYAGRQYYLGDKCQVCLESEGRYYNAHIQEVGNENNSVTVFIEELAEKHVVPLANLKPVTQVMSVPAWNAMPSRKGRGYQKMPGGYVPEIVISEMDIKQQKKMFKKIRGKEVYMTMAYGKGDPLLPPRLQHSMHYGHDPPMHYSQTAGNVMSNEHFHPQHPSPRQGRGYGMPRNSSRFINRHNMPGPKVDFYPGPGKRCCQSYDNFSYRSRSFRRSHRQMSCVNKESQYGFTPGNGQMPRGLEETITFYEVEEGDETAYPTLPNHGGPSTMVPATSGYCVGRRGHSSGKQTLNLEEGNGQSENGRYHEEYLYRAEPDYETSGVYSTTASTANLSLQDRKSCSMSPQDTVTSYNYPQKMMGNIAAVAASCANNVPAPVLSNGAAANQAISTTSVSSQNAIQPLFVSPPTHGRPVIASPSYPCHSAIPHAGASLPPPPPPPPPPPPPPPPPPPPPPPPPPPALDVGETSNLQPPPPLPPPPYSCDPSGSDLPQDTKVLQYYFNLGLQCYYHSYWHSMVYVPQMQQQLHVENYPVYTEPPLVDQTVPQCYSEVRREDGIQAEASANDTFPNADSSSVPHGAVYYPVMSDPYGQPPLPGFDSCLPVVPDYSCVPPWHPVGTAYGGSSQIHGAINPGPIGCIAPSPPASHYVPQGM
How it was run: (§1)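 Fragment (200 µM) or vehicle was incubated for 3 h with triplicate HEK293T lysate samples of 495 µg, which were then treated with Biotin-Ahx-Ub-VS at 0.5 µM final for 1 h. Labelled DUBs were enriched on NeutrAvidin, digested with LysC and trypsin, and analysed by diaPASEF LC-MS/MS. Values are average log2 fragment/vehicle ratios from an unpaired t-test on global-median-normalised Spectronaut label-free quantities, using proteins with ≥2 unique peptides.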

ATXN3 = ATXN3 (UniProt P54252)
Sequence of ATXN3 (P54252 whole entry): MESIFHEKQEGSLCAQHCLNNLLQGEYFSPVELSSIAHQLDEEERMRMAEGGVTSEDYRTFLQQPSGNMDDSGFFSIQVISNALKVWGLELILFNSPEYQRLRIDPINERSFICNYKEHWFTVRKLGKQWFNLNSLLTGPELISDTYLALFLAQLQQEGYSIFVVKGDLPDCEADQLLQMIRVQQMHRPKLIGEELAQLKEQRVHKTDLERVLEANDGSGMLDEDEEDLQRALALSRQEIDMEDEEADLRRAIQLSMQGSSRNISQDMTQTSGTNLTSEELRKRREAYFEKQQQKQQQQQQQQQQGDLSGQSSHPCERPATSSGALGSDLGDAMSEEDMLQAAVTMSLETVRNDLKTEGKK
How it was run: as §1

BAP1 = target: T2, BAP1 (UniProt Q92560)
T2 sequence (whole entry): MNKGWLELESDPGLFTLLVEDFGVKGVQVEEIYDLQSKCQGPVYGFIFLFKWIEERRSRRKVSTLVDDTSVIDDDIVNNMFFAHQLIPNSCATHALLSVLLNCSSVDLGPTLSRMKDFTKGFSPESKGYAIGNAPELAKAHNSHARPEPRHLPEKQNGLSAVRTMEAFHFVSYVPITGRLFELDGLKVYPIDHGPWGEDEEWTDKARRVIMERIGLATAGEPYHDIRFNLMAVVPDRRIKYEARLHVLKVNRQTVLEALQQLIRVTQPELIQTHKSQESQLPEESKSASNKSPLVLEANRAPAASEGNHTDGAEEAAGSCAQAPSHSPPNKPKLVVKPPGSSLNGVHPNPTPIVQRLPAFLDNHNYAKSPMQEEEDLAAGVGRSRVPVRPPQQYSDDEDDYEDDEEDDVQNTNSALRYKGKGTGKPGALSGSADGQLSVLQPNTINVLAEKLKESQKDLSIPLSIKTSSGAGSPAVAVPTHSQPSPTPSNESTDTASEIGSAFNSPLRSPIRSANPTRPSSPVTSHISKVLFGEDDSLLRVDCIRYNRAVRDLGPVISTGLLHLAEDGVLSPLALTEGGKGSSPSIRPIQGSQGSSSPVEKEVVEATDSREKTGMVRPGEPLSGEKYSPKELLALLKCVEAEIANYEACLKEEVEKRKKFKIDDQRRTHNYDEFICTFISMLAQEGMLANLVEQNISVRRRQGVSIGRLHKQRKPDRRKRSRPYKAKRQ
How it was run: as §1

EIF3F = EIF3F (UniProt O00303)
Sequence of EIF3F (O00303 whole entry): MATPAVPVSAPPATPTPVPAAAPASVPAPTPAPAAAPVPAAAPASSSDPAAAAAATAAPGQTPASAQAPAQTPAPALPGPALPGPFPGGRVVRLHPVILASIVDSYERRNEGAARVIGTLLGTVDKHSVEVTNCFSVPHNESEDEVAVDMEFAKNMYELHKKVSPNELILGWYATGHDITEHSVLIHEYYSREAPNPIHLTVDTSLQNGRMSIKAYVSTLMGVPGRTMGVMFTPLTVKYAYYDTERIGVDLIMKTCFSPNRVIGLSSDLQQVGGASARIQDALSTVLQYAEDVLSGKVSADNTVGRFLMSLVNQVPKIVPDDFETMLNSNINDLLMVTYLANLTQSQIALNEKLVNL
How it was run: as §1

EIF3H = EIF3H (UniProt O15372)
Sequence of EIF3H (O15372 whole entry): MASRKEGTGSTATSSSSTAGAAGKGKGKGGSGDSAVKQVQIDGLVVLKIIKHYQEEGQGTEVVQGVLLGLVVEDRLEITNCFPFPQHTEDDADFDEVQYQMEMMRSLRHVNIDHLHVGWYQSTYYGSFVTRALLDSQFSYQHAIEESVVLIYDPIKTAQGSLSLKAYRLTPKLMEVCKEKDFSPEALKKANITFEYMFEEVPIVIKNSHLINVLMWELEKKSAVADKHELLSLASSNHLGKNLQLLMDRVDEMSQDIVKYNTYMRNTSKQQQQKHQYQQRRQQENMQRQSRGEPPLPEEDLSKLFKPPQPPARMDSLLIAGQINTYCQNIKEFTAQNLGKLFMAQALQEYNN
How it was run: as §1

FAM105A = target: T3, FAM105A (UniProt Q9NUU6)
T3 sequence (whole entry): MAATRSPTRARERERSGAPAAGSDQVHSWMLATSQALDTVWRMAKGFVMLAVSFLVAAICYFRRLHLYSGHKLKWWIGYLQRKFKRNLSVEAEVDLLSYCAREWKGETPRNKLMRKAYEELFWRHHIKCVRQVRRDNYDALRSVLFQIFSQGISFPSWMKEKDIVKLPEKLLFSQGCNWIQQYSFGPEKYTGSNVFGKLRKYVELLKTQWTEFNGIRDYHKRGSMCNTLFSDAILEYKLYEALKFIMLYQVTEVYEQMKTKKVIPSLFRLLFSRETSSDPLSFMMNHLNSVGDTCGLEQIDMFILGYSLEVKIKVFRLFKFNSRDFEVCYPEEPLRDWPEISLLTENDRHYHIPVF
How it was run: as §1

OTUB1 = OTUB1 (UniProt Q96FW1)
Sequence of OTUB1 (Q96FW1 whole entry): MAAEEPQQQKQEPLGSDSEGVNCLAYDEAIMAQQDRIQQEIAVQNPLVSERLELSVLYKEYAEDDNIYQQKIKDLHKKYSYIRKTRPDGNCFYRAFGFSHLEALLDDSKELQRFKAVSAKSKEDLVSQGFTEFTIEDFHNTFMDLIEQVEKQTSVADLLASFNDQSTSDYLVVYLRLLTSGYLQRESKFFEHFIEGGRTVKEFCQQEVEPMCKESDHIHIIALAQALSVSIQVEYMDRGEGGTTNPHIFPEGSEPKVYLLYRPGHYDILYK
How it was run: as §1

OTUD4 = target: T4, OTUD4 (UniProt Q01804)
T4 sequence (whole entry): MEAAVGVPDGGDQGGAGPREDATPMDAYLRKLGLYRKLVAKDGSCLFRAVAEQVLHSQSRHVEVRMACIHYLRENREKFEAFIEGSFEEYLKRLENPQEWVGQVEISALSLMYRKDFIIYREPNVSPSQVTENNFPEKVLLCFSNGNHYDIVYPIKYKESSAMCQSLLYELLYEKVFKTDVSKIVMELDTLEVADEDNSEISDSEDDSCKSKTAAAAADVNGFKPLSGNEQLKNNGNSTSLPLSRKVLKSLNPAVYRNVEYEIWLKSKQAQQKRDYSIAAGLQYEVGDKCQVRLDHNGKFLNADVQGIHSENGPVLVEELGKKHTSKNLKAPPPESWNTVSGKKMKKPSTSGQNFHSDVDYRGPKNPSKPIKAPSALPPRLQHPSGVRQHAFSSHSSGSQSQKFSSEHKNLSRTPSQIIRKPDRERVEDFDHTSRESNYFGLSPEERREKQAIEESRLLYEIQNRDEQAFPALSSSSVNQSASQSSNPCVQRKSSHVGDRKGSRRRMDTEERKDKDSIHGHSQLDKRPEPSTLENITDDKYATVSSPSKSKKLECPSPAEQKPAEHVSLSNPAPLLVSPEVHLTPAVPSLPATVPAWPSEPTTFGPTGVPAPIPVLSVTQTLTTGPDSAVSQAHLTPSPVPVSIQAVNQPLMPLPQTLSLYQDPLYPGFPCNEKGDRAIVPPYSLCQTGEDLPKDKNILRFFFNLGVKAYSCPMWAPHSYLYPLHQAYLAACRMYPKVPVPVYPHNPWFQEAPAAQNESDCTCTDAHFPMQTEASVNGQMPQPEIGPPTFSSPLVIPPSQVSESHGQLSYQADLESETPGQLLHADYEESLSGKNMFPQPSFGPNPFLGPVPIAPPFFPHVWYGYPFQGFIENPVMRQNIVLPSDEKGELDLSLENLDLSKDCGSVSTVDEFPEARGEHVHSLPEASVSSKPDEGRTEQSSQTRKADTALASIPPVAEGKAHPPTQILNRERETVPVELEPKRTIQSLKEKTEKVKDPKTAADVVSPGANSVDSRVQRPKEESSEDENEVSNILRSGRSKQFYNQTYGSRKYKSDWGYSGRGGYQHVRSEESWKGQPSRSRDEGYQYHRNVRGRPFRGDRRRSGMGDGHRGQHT
How it was run: as §1

OTUD5 = target: T5, OTUD5 (UniProt Q96G74)
T5 sequence (whole entry): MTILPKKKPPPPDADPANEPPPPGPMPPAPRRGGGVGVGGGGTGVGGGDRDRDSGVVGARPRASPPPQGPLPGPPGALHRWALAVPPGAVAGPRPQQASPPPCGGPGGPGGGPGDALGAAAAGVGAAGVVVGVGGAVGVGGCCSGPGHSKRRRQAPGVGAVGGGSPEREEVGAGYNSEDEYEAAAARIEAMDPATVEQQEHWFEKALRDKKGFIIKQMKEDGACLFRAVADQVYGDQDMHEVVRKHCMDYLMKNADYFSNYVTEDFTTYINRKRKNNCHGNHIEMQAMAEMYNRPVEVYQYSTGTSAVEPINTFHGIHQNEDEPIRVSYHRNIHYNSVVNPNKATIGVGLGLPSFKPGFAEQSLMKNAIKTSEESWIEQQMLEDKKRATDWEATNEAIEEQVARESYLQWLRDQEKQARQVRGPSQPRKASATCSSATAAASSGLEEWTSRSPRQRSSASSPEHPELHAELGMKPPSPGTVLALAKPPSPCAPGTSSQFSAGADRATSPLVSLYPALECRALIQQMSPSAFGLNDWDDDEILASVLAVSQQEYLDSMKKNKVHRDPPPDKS
How it was run: as §1

Measured: log2 ratio of Biotin-Ahx-Ub-VS probe labelling

CC(C)n1nccc1NC(=O)CCl
active: BAP1 -4.23
inactive: ALG13 -0.568 | ATXN3 -0.233 | EIF3F -0.0764 | EIF3H 0.237 | FAM105A 0.00922 | OTUB1 -0.27 | OTUD4 -0.438 | OTUD5 -0.522
